# Test results reported in article PMC7862700, “An all-to-all approach to the identification of sequence-specific readers for epigenetic DNA modifications on cytosine”.
# Tests used:
# Assay in all cases: DAPPL (digital affinity profiling via proximity ligation, sequencing); 10 mM Tris-HCl pH 7.5, 50 mM NaCl, 1 mM DTT, 4% glycerol, room temperature, 30 min; GST-TFs on glutathione beads, 16-mer random dsDNA library, 0.1% formaldehyde crosslink after washing; high values mean tight binding
# Conditions in all cases: protein: recombinant; tags: N-terminal GST; dsDNA, one strand shown
# ELF4 = ELF4 (Homo sapiens, UniProt Q99607 1-663)
# How it was run: (§1)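 Pools were built from human transcription factors expressed in yeast as GST fusions, captured on glutathione beads and DNA-barcoded, along with a tag-only sample. Incubation with 200 nmole of a 16-mer random double-stranded DNA library lasted 30 min at room temperature in Tris/NaCl/DTT/glycerol buffer, and was followed by washing, 0.1% formaldehyde crosslinking, proximity ligation, PCR amplification and Illumina NextSeq500 sequencing. Binding signal is the quotient of each hexamer's read frequency for a factor and its frequency for the tag-only sample.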
# ETV2 = target: T1, ETV2 (Homo sapiens, UniProt O00321 1-342)
# T1 sequence: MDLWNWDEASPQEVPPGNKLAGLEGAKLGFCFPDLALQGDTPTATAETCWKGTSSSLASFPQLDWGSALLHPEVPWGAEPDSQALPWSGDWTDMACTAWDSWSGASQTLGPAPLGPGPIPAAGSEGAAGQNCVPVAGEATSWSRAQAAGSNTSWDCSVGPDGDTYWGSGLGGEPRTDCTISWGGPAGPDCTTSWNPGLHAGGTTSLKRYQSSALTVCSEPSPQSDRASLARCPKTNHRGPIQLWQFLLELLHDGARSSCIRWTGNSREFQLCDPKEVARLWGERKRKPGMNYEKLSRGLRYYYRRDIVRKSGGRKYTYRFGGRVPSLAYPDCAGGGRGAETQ
# How it was run: as §1
# ELF3 = target: T2, ELF3 (Homo sapiens, UniProt P78545 1-371)
# T2 sequence: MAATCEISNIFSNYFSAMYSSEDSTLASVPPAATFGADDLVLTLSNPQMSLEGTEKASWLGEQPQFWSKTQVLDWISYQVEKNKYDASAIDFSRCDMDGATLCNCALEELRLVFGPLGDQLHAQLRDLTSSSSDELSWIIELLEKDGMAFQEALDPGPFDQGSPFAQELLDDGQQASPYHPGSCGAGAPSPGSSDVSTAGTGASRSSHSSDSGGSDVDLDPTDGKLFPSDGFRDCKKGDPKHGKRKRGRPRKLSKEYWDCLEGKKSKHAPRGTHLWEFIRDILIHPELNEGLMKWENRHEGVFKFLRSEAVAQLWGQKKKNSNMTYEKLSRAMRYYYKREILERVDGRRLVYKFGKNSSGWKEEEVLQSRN
# How it was run: as §1
# ETV1 = ETV1 (Homo sapiens, UniProt P50549 1-477)
# How it was run: as §1
# ERF = target: T3, ERF (Homo sapiens, UniProt P50548 1-548)
# T3 sequence: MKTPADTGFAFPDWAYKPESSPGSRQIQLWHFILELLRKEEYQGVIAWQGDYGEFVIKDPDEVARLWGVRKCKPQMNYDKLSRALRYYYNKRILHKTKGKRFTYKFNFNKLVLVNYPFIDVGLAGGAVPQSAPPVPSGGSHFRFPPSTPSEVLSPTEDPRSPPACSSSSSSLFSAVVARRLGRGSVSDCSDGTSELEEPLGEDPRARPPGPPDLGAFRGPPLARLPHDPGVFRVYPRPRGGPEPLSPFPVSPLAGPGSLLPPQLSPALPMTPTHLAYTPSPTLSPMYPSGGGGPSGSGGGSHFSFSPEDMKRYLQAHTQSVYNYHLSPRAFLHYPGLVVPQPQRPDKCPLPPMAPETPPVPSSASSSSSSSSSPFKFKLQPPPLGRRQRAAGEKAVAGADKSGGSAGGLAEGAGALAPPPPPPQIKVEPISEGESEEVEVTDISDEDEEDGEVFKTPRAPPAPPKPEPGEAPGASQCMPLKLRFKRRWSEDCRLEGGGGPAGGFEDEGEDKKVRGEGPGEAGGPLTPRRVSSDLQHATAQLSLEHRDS
# How it was run: as §1
# ETV3L = target: T4, ETV3L (Homo sapiens, UniProt Q6ZN32 1-361)
# T4 sequence: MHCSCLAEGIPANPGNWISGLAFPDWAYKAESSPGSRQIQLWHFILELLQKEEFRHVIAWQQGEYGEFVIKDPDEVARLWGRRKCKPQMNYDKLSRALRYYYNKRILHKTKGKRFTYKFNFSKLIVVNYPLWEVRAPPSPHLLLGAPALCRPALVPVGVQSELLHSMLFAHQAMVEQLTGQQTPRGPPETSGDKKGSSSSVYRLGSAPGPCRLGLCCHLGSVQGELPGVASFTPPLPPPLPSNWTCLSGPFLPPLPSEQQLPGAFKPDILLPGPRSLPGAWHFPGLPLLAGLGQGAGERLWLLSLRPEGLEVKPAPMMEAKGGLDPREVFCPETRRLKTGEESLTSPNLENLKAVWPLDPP
# How it was run: as §1
# ETS2 = target: T5, ETS2 (Homo sapiens, UniProt P15036 1-469)
# T5 sequence: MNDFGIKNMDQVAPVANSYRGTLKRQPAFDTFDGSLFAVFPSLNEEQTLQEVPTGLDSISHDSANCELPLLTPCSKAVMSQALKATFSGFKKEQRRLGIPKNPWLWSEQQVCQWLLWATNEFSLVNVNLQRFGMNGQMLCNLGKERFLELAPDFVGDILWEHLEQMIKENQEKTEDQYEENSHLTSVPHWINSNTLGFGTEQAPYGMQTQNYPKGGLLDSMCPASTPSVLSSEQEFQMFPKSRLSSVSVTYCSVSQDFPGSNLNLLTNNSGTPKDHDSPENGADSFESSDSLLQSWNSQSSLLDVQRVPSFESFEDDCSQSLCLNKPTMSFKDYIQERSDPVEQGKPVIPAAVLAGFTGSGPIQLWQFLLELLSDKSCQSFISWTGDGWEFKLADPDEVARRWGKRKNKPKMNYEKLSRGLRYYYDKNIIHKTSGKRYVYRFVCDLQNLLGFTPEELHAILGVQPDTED
# How it was run: as §1
# ETV7 = target: T6, ETV7 (Homo sapiens, UniProt Q9Y603 1-341)
# T6 sequence: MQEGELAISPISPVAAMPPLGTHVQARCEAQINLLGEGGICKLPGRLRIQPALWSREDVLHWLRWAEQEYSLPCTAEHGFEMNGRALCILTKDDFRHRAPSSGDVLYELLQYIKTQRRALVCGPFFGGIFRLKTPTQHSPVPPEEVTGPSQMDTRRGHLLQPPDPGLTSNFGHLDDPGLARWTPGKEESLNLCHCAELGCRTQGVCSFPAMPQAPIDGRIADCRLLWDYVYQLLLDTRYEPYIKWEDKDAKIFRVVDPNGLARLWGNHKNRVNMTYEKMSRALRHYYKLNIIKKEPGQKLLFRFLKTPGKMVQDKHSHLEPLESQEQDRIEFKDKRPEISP
# How it was run: as §1
# ETV3 = target: T7, ETV3 (Homo sapiens, UniProt P41162-2 1-143)
# T7 sequence: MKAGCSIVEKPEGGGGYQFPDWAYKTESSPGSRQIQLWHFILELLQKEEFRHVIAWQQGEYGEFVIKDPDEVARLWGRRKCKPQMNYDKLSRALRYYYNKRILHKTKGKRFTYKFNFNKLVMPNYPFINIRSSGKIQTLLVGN
# How it was run: as §1
# ETV6 = ETV6 (Homo sapiens, UniProt P41212 1-452)
# How it was run: as §1
# ETV1, sequence (P50549 whole entry): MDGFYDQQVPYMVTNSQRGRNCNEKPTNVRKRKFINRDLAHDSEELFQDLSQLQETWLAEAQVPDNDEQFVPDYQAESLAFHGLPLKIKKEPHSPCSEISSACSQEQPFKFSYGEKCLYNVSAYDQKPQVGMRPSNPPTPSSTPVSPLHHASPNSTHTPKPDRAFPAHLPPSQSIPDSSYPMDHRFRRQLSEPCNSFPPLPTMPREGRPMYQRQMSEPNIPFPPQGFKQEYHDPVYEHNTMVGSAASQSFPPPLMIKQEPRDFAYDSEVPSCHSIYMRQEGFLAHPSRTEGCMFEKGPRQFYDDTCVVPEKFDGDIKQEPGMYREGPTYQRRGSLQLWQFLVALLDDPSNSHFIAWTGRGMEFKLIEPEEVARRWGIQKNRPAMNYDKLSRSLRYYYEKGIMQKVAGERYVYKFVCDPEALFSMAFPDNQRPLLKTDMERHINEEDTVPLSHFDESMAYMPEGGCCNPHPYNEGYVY
# ELF4, sequence (Q99607 whole entry, the tested form may be a part): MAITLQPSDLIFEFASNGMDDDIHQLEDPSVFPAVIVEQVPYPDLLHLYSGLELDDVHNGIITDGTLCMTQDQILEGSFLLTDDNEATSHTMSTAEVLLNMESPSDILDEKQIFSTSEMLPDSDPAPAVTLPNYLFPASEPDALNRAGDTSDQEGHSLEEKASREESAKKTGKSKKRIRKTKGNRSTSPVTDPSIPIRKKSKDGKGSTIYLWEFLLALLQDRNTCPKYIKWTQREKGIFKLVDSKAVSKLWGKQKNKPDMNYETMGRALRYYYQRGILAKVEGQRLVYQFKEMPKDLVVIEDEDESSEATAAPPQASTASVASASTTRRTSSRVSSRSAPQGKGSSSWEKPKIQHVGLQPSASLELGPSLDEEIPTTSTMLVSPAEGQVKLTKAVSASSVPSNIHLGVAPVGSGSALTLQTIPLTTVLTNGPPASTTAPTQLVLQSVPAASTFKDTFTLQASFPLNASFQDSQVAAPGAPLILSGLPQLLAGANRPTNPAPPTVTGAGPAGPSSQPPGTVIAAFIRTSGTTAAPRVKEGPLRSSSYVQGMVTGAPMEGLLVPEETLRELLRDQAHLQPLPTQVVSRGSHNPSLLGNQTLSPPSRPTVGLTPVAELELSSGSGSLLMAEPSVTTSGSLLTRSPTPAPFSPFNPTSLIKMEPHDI
# ETV6, sequence (P41212 whole entry): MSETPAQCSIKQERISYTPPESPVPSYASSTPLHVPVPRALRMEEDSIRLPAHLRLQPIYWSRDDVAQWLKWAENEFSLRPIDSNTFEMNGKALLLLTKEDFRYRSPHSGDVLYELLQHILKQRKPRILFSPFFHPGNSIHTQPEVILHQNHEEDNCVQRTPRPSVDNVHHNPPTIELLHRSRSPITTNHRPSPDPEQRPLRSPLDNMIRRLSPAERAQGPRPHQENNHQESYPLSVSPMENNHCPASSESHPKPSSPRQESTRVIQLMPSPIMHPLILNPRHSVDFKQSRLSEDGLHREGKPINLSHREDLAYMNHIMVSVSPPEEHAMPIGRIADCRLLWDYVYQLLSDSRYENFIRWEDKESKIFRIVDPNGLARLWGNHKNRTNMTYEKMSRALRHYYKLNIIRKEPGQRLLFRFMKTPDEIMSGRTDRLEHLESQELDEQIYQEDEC
sequence,measurement,setting,value
ACGACC,binding signal,ELF4,"1.26 fold enrichment (6-mer frequency, TF over GST control)"
same,binding signal,ETV2,"1.34 fold enrichment (6-mer frequency, TF over GST control)"
same,binding signal,ELF3,"1.25 fold enrichment (6-mer frequency, TF over GST control)"
same,binding signal,ETV1,"1.2 fold enrichment (6-mer frequency, TF over GST control)"
same,binding signal,ERF,"1.11 fold enrichment (6-mer frequency, TF over GST control)"
same,binding signal,ETV3L,"1.18 fold enrichment (6-mer frequency, TF over GST control)"
same,binding signal,ETS2,"1.15 fold enrichment (6-mer frequency, TF over GST control)"
same,binding signal,ETV7,"1.18 fold enrichment (6-mer frequency, TF over GST control)"
same,binding signal,ETV3,"1.24 fold enrichment (6-mer frequency, TF over GST control)"
same,binding signal,ETV6,"1.19 fold enrichment (6-mer frequency, TF over GST control)"
